Here are results for nine compounds from publication PMC11062922 (Nature Chemical Biology, 2023).

Read-outs that look alike come from different tables or passages of the source.

Common to all, as to design: species or system human, MV4-11 + K-562 + COLO205 + SK-N-BE2 + OVCAR-8
One assay deals with AKT2. The settings on record: read-out: apparent Kd, compound concentrations: 100 nM and 1000 nM (sheet 'Samples'), n = 1.
A further assay deals with EGFR. Particulars: read-out: apparent Kd, compound concentrations: 100 nM and 1000 nM (sheet 'Samples'), n = 1.
A further assay relates to DYRK1A. Particulars: read-out: apparent Kd, compound concentrations: 100 nM and 1000 nM (sheet 'Samples'), n = 1.
The subject of another assay is ACVR1B. The settings on record: read-out: apparent Kd; compound concentrations: 100 nM and 1000 nM (sheet 'Samples'), CATDS: 6.2055393770244598E-2; n = 1.
For a further assay, the system named is ACVR1. Particulars: read-out: apparent Kd, compound concentrations: 100 nM and 1000 nM (sheet 'Samples'), n = 1.
In the next assay the test system is CSK. The settings on record: read-out: apparent Kd, compound concentrations: 100 nM and 1000 nM (sheet 'Samples'), n = 1.
The subject of another assay is EPHA1. The settings on record: read-out: apparent Kd, compound concentrations: 100 nM and 1000 nM (sheet 'Samples'), n = 1.
Another assay concerns SIK2. Particulars: read-out: apparent Kd, compound concentrations: 100 nM and 1000 nM (sheet 'Samples'), n = 1.
Another assay deals with ACAD11. Particulars: read-out: apparent Kd; compound concentrations: 100 nM and 1000 nM (sheet 'Samples'), CATDS: 8.0770900756938508E-3; n = 1.
The subject of another assay is BTK. The settings on record: read-out: apparent Kd, compound concentrations: 100 nM and 1000 nM (sheet 'Samples'), n = 1.
For another assay, the system named is FLT3. The settings on record: read-out: apparent Kd, compound concentrations: 100 nM and 1000 nM (sheet 'Samples'), n = 1.
The test system of another assay is FRK. Particulars: read-out: apparent Kd, compound concentrations: 100 nM and 1000 nM (sheet 'Samples'), n = 1.
In a further assay the test system is GSK3A. The settings on record: read-out: apparent Kd; compound concentrations: 100 nM and 1000 nM (sheet 'Samples'), CATDS: 2.0180819092640301E-2; n = 1.
The next assay deals with GSK3B. Particulars: read-out: apparent Kd; compound concentrations: 100 nM and 1000 nM (sheet 'Samples'), CATDS: 1.6634751009670601E-2; n = 1.
The subject of a further assay is LYN. Particulars: read-out: apparent Kd, compound concentrations: 100 nM and 1000 nM (sheet 'Samples'), n = 1.
In the next assay the test system is SRC. Particulars: read-out: apparent Kd, compound concentrations: 100 nM and 1000 nM (sheet 'Samples'), n = 1.
In another assay the test system is TNK2. Particulars: read-out: apparent Kd, compound concentrations: 100 nM and 1000 nM (sheet 'Samples'), n = 1.
For another assay, the system named is ZAK. Particulars: read-out: apparent Kd, n = 1.

Take `CS(=O)(=O)CCNCc1ccc(-c2ccc3ncnc(Nc4ccc(OCc5cccc(F)c5)c(C(F)(F)F)c4)c3c2)o1` [GW576484X]: the potency estimated from few doses in the assay on AKT2 (CATDS: 4.5987801057845099E-2) is 2420 nM; in the assay with EGFR (CATDS: 4.6980711652152798E-2), 2290 nM.

In the case of `NC1=NC(=O)/C(=C/c2ccc3ncccc3c2)S1` [RO4569139-000], the potency estimated from few doses with DYRK1A (CATDS: 0.43183776325706602) was 39.3 nM.

In the case of `COc1cc(Nc2ccnc3cc(-c4ccncc4)ccc23)cc(OC)c1OC.Cl` [GW494610A], the potency estimated from few doses with ACVR1B is 76.5 nM; in the assay with ACVR1 (CATDS: 8.6839126385756693E-2), 38.3 nM; in the assay with CSK (CATDS: 2.2928225838280001E-2) it was 1390 nM; in the assay on EPHA1 (CATDS: 0.10844818822907799), 25.4 nM; in the assay on SIK2 (CATDS: 2.3854628716910201E-2) it was 1170 nM.

Regarding `O=C1N=C(NCc2cccs2)SC1Cc1ccc2ncccc2c1` (stereo not shown) [RO4629078-000], the potency estimated from few doses is 1250 nM with ACAD11; 1160 nM with ACVR1 (CATDS: 8.2545547739811299E-3); 360 nM with BTK (CATDS: 1.32457116906247E-2); 419 nM with CSK (CATDS: 1.22881462523177E-2); 398 nM with EPHA1 (CATDS: 1.25959830755684E-2); 1330 nM in the assay with FLT3 (CATDS: 7.9273479759833908E-3). Further, the potency estimated from few doses with FRK (CATDS: 9.6278136963786204E-3) is 738 nM; in the assay on GSK3A, 174 nM; with GSK3B it was 238 nM; in the assay with LYN (CATDS: 9.9981449743306808E-3) it was 670 nM; in the assay on SIK2 (CATDS: 1.2411552216362301E-2), 411 nM; in the assay with SRC (CATDS: 1.3307336951607501E-2), 357 nM. The potency estimated from few doses in the assay with TNK2 (CATDS: 1.95530569334194E-2) is 183 nM.

Turning to `Nc1nc(-c2cccnc2)c(-c2ccnc3ccccc23)s1` [GW684083X], the potency estimated from few doses with ZAK (compound concentrations:100 nM and 1000 nM (sheet 'Samples')) was 1440 nM.

As to `O=C1N=C(NCCc2ccccc2F)S/C1=C\c1ccc2ncccc2c1` [RO4498483-000], the potency estimated from few doses with DYRK1A (CATDS: 8.8096211342070505E-2) is 883 nM; in the assay on FLT3 (CATDS: 7.3322298638159894E-2), 1520 nM.

Regarding `O=C1N=C(NCCc2cccc(Cl)c2)S/C1=C\c1ccc2ncccc2c1` [RO4509201-000], the figures for the potency estimated from few doses with DYRK1A (CATDS: 6.6454923664205107E-2) and in the assay on FLT3 (CATDS: 6.3899678732730503E-2) were 945 nM and 1060 nM, respectively.

Take `O=C1N=C(NCCc2ccccn2)S/C1=C\c1ccc2ncccc2c1` [RO4508346-000]: in the assay on DYRK1A (CATDS: 0.223400824962835), the potency estimated from few doses was 127 nM.

As for `Cl.Cl.Cl.c1ccc(Oc2ccc(Nc3ccnc4cc(-c5ccc(CN6CCNCC6)o5)ccc34)cc2)nc1.c1ccc(Oc2ccc(Nc3ccnc4cc(-c5ccc(CN6CCNCC6)o5)ccc34)cc2)nc1` [GW567142A], the potency estimated from few doses is 1790 nM with AKT2 (CATDS: 1.7589072796327002E-2); 922 nM in the assay with BTK (CATDS: 2.14657129362281E-2); 143 nM with EGFR (CATDS: 4.6801095990659902E-2); 372 nM with EPHA1 (CATDS: 3.01720788002969E-2); 294 nM in the assay with FLT3 (CATDS: 3.3367464965841198E-2); 566 nM with FRK (CATDS: 2.55518807835587E-2). The potency estimated from few doses in the assay on LYN (CATDS: 2.5031582152460801E-2) is 598 nM; in the assay on SRC (CATDS: 6.9151530133692504E-2), 70.8 nM; in the assay with TNK2 (CATDS: 8.9201711222799504E-2), 47.3 nM; in the assay with ZAK (compound concentrations: 100 nM and 1000 nM (sheet 'Samples'), CATDS: 2.00291787525065E-2), 1140 nM.
